Source: PubChem BioAssay (NCI)
Values joined by “and” are separate entries in the source; they are usually repeats but may differ in a detail not shown here. Identical values can stand only once. The panel holds about 79,000 compounds, 15% with a hit somewhere; the sample as a whole holds those more often. Active and inactive are the calls of the source. Cut-off read from the data, not from the text of the source: active = growth inhibition above about 70%; inactive = the rest.

Assay: NCI Yeast Anticancer Drug Screen. Data for the mec2-1 strain (AID 157)
Details: S. cerevisiae mec2-1 strain, stronger effect = higher value
Experimental: Growth inhibition of yeast strains with defined genetic alterations is measured as a screen for potential anti-cancer activity. Selected strains with alterations in DNA damage repair or cell cycle control were exposed to compounds and growth inhibition was measured relative to vehicle treated controls. The strain used in this assay is mec2-1

[1] = at 5.0 µM (retest, dose inferred, filed as 0.5)
[2] = at 50.0 µM (retest, dose inferred, filed as 5.0)

Measured: growth inhibition

CCN(CC)CC(O)c1cc(-c2ccc(Cl)cc2)nc2c(-c3ccccc3)cccc12 (stereo not given)
inactive: at 1.2 µM -8% | at 3.7 µM -3% | [1] 32%
active: at 11.0 µM 98% | at 33.0 µM 98% | [2] 98% | at 50.0 µM 87.9% | at 100.0 µM 96%

Cc1ccc(CNc2ccc(Br)cc2)cc1
active: [2] 90% | at 50.0 µM 76.7% | at 100.0 µM 93%
inactive: at 1.2 µM 1% | at 3.7 µM 2% | [1] 63% | at 11.0 µM 17% | at 33.0 µM 66%

Clc1cc(Cc2ccc(N=C/C=C/c3ccccc3)c(Cl)c2)ccc1N=C/C=C\c1ccccc1
active: [1] 100% | [2] 99%
inactive: at 1.2 µM 17% | at 3.7 µM 20% | at 11.0 µM 9% | at 33.0 µM -11% | at 50.0 µM 33.1% | at 100.0 µM 19%

CCn1ncc(N=O)c1N
inactive: at 1.2 µM 3% | at 3.7 µM 11% | [1] 8% | at 11.0 µM 23% | at 33.0 µM 37% | [2] 35% | at 50.0 µM 67% and 42% | at 100.0 µM 57%

CCCCCC(=O)c1ccc(O)cc1O
inactive: at 1.2 µM -7% | at 3.7 µM -6% | at 11.0 µM 10%
active: [1] 91% | at 33.0 µM 95% | [2] 99% | at 50.0 µM 91.8% | at 100.0 µM 99%
